SMILES strings stand for the structures. “And” between values parts separate entries of the source, which are not always exact repeats. Identical values can stand only once. The source made the active and inactive calls.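 How the source made its calls, unless noted: active means luciferase signal above three times the same-plate solvent-only control wells; inactive means the rest.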

Mitogen-activated protein kinase 7 (Homo sapiens), sequence (Q13164 whole entry, looked up, the tested form may be a part): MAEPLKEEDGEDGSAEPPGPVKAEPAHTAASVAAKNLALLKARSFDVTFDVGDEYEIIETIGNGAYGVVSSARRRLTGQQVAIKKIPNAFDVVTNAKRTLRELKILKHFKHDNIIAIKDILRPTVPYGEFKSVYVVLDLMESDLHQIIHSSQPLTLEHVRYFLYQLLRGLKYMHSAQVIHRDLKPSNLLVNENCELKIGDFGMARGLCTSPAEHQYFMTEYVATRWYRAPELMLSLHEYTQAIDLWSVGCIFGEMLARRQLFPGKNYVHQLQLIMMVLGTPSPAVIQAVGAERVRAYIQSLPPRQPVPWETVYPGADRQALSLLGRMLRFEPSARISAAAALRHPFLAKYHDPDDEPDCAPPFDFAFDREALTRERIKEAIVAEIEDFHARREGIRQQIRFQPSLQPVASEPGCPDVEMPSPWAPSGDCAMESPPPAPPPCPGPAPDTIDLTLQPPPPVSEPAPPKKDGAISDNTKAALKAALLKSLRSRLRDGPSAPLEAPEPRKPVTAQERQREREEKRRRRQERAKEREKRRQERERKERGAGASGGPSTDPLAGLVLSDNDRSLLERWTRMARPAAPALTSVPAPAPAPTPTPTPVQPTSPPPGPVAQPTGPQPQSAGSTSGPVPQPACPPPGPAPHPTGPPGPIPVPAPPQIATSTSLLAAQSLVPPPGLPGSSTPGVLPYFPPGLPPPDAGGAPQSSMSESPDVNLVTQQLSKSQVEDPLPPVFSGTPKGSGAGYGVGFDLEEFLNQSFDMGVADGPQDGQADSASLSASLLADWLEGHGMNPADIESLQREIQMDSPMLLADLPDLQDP
NAD(+) hydrolase SARM1 (Homo sapiens), sequence (Q6SZW1 whole entry, looked up): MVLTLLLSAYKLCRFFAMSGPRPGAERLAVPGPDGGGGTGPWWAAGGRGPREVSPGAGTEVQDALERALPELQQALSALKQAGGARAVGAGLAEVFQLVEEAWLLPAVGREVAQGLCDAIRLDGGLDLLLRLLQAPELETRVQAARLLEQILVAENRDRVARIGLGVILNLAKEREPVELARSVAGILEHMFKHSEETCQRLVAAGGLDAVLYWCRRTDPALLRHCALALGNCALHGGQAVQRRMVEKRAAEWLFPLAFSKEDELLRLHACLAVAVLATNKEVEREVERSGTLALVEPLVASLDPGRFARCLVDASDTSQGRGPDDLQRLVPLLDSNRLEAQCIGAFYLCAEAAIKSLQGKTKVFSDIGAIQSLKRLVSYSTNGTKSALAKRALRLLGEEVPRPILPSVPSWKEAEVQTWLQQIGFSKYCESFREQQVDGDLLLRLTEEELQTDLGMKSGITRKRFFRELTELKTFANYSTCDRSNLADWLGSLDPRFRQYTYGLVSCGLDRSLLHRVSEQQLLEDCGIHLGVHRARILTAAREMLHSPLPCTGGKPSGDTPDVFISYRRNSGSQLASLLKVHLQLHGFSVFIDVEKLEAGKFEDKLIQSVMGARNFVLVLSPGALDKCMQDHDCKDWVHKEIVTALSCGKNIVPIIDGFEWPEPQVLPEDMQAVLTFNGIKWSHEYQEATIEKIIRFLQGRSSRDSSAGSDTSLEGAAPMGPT

Tested on in the first experiment: not listed separately
The experiment can be described thus: MELAS cybrid and Rieske KO viability enhancers – cell-based, MELAS cybrids, Rieske KO mouse fibroblasts, CellTiter-Glo, primary screen (AID 1508586).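 Further: z relative to plate mean and SD of compound and empty wells.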 To be noted: Rieske KO mouse fibroblast survival, low glucose, CellTiter-Glo 72 h.
For the compound `CS(=O)(=O)c1ccc(C2=C(c3ccccc3)C(=O)OC2)cc1`, the z-score is -0.00526 and -0.204 and -0.438.

`Cc1cccc(C)c1NC(=O)C1CCCCN1C` (configuration not stated): the z-score was -0.166 and -1.35.

Take `COc1ccc(/C=C/C(=O)Nc2ccccc2C(=O)O)cc1OC`: the z-score is -0.0722 and 0.758.

As to `CCCCC(=O)N(Cc1ccc(-c2ccccc2-c2nn[nH]n2)cc1)[C@H](C(=O)O)C(C)C`, the z-score was 0.0466 and -1.21.

On to `CC(C(=O)O)c1ccc(-c2ccccc2)c(F)c1` (configuration not stated), for which the z-score is 1.18 and -0.0179 and 1.37.

`Nc1ncnc2c1ncn2[C@@H]1O[C@H](CO)[C@@H](O)[C@@H]1O`: the z-score is 0.559 and 1.92.

Take `O=c1ccc2ccc(O)c(O)c2o1`: the z-score came to 0.783.

As to `CN(C)c1nc(N(C)C)nc(N(C)C)n1`, the z-score is 0.906 and 0.36 and 0.155.

Turning to `COc1ccc(-c2cc(=O)c3c(OC)c(OC)c(OC)c(OC)c3o2)cc1OC`, the z-score came to 2.19.

`COC(=O)[C@H](c1ccccc1Cl)N1CCc2sccc2C1`: the z-score is -0.332 and -1.48.

As to `C[N+]1(C)CCCC(OC(=O)C(O)(c2ccccc2)c2ccccc2)C1` (configuration not stated), the z-score is 0.26.

Turning to `C[C@H]1COc2c(N3CCN(C)CC3)c(F)cc3c(=O)c(C(=O)O)cn1c23`, the z-score was -0.528.

For the compound `CC(C)NCC(O)COc1ccc(CC(N)=O)cc1` (configuration not stated), the z-score was -0.19.

Regarding `CNCCC(Oc1ccc(C(F)(F)F)cc1)c1ccccc1` (configuration not stated), the z-score was -2.64 and 0.201 and 0.197.

Take `CC1=C(/C=C/C(C)=C/C=C/C(C)=C\C(=O)O)C(C)(C)CCC1`: the z-score was -0.281.

`COc1ccc(C[C@H](N)C(=O)N[C@H]2[C@@H](O)[C@H](n3cnc4c(N(C)C)ncnc43)O[C@@H]2CO)cc1`: the z-score is -0.707.

As to `CC[C@H]1OC(=O)[C@H](C)[C@@H](O[C@H]2C[C@@](C)(OC)[C@@H](O)[C@H](C)O2)[C@H](C)[C@@H](O[C@@H]2O[C@H](C)C[C@H](N(C)C)[C@H]2O)[C@](C)(OC)C[C@@H](C)C(=O)[C@H](C)[C@@H](O)[C@]1(C)O`, the z-score was -0.647 and -0.657.

Another experiment addresses NAD(+) hydrolase SARM1 (Homo sapiens) (UniProt Q6SZW1). The experiment can be described thus: blocking NAD cleavage by SARM1 SAM-TIR – cell lysate, NAD-Glo luminescence (AID 1508614;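 active means compound whose remaining NAD level is above about 45 nM, limit read from the data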). To be noted: SAM-TIR HEK293T lysate NADase, at 1 µM, stronger effect = higher value.
As for `CS(=O)(=O)c1ccc(C2=C(c3ccccc3)C(=O)OC2)cc1`, the remaining NAD was 10 nM (inactive).

In the case of `Cc1cccc(C)c1NC(=O)C1CCCCN1C` (configuration not stated), the remaining NAD was 10 nM (inactive).

With `COc1ccc(/C=C/C(=O)Nc2ccccc2C(=O)O)cc1OC`, the remaining NAD was 10 nM (inactive).

With `CCCCC(=O)N(Cc1ccc(-c2ccccc2-c2nn[nH]n2)cc1)[C@H](C(=O)O)C(C)C`, the remaining NAD is 10 nM (inactive).

For `CC(C(=O)O)c1ccc(-c2ccccc2)c(F)c1` (configuration not stated), the remaining NAD is 10 nM (inactive).

In the case of `Nc1ncnc2c1ncn2[C@@H]1O[C@H](CO)[C@@H](O)[C@@H]1O`, the remaining NAD was 10 nM (inactive).

On to `CN(C)c1nc(N(C)C)nc(N(C)C)n1`, for which the remaining NAD is 10 nM (inactive).

Consider `CC(C)NCC(O)COc1cccc2ccccc12` (configuration not stated), for which the remaining NAD is 10 nM (inactive).

Turning to `COC(=O)[C@H](c1ccccc1Cl)N1CCc2sccc2C1`, the remaining NAD is 10 nM (inactive).

For `C[N+]1(C)CCCC(OC(=O)C(O)(c2ccccc2)c2ccccc2)C1` (configuration not stated), the remaining NAD was 10 nM (inactive).

In the case of `C[C@H]1COc2c(N3CCN(C)CC3)c(F)cc3c(=O)c(C(=O)O)cn1c23`, the remaining NAD is 10 nM (inactive).

On to `CC(C)NCC(O)COc1ccc(CC(N)=O)cc1` (configuration not stated), for which the remaining NAD is 10 nM (inactive).

As for `CNCCC(Oc1ccc(C(F)(F)F)cc1)c1ccccc1` (configuration not stated), the remaining NAD was 10 nM (inactive).

Take `CC1=C(/C=C/C(C)=C/C=C/C(C)=C\C(=O)O)C(C)(C)CCC1`: the remaining NAD was 10 nM (inactive).

In the case of `CCc1ccc(CCOc2ccc(CC3SC(=O)NC3=O)cc2)nc1` (configuration not stated), the remaining NAD was 10 nM (inactive).

`COc1ccc(C[C@H](N)C(=O)N[C@H]2[C@@H](O)[C@H](n3cnc4c(N(C)C)ncnc43)O[C@@H]2CO)cc1`: the remaining NAD was 10 nM (inactive).

As for `CC[C@H]1OC(=O)[C@H](C)[C@@H](O[C@H]2C[C@@](C)(OC)[C@@H](O)[C@H](C)O2)[C@H](C)[C@@H](O[C@@H]2O[C@H](C)C[C@H](N(C)C)[C@H]2O)[C@](C)(OC)C[C@@H](C)C(=O)[C@H](C)[C@@H](O)[C@]1(C)O`, the remaining NAD was 10 nM (inactive).

Another experiment concerns the target Mitogen-activated protein kinase 7 (Homo sapiens) (UniProt Q13164). Kind of experiment: Gal4-ERK5 driven luciferase induction – cell-based, HTS, primary screen (AID 1508626).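 Further: luciferase driven by Gal4-ERK5 fusion binding five Gal4 sites before minimal TATA.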 The settings on record: HeLa Gal4-ERK5 transactivation, 18 h, at 5 µM, stronger effect = higher value.
As for `CS(=O)(=O)c1ccc(C2=C(c3ccccc3)C(=O)OC2)cc1`, the luciferase signal was 192 AU (inactive).

As to `Cc1cccc(C)c1NC(=O)C1CCCCN1C` (configuration not stated), the luciferase signal is 68 AU (inactive).

As for `CCCCC(=O)N(Cc1ccc(-c2ccccc2-c2nn[nH]n2)cc1)[C@H](C(=O)O)C(C)C`, the luciferase signal was 56 AU (inactive).

As for `CC(C(=O)O)c1ccc(-c2ccccc2)c(F)c1` (configuration not stated), the luciferase signal is 40 AU (inactive).

For `Nc1ncnc2c1ncn2[C@@H]1O[C@H](CO)[C@@H](O)[C@@H]1O`, the luciferase signal was 160 AU (inactive).

As for `O=c1ccc2ccc(O)c(O)c2o1`, the luciferase signal was 64 AU (inactive).

As to `CN(C)c1nc(N(C)C)nc(N(C)C)n1`, the luciferase signal is 40 AU (inactive).

Regarding `Cc1occc(=O)c1O`, the luciferase signal is 52 AU (inactive).

`COc1ccc(-c2cc(=O)c3c(OC)c(OC)c(OC)c(OC)c3o2)cc1OC`: the luciferase signal is 48 AU (inactive).

On to `CC(C)NCC(O)COc1cccc2ccccc12` (configuration not stated), for which the luciferase signal is 48 AU (inactive).

Turning to `COC(=O)[C@H](c1ccccc1Cl)N1CCc2sccc2C1`, the luciferase signal is 20 AU (inactive).

On to `C[N+]1(C)CCCC(OC(=O)C(O)(c2ccccc2)c2ccccc2)C1` (configuration not stated), for which the luciferase signal was 36 AU (inactive).

Take `C[C@H]1COc2c(N3CCN(C)CC3)c(F)cc3c(=O)c(C(=O)O)cn1c23`: the luciferase signal is 296 AU (inactive).

Regarding `CC(C)NCC(O)COc1ccc(CC(N)=O)cc1` (configuration not stated), the luciferase signal was 52 AU (inactive).

On to `CC1=C(/C=C/C(C)=C/C=C/C(C)=C\C(=O)O)C(C)(C)CCC1`, for which the luciferase signal is 48 AU (inactive).

On to `CCc1ccc(CCOc2ccc(CC3SC(=O)NC3=O)cc2)nc1` (configuration not stated), for which the luciferase signal is 48 AU (inactive).

On to `COc1ccc(C[C@H](N)C(=O)N[C@H]2[C@@H](O)[C@H](n3cnc4c(N(C)C)ncnc43)O[C@@H]2CO)cc1`, for which the luciferase signal is 244 AU (inactive).

For the compound `CC[C@H]1OC(=O)[C@H](C)[C@@H](O[C@H]2C[C@@](C)(OC)[C@@H](O)[C@H](C)O2)[C@H](C)[C@@H](O[C@@H]2O[C@H](C)C[C@H](N(C)C)[C@H]2O)[C@](C)(OC)C[C@@H](C)C(=O)[C@H](C)[C@@H](O)[C@]1(C)O`, the luciferase signal was 44 AU (inactive).

Source of the values: PubChem BioAssay.
